Consider nine compounds from PubChem BioAssay.

SMILES strings stand for the structures. Records with an inconclusive call do not appear. The source made the active and inactive calls.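 Rule for the calls, unless noted: active = cell viability at or below a set limit in both duplicate runs, the limit being the all-compound median minus 4 SD (cut at about 23% in these data, passing the limit was not always enough); inconclusive = no clear call, values can overlap the other calls; inactive = the rest.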

The nature of test [1]: Her2 expression decrease, cell viability multiplex – SKBR3 breast tumor cells, AlphaScreen, ATP viability, primary screen (AID 461;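 active = Her2 level under about 52% in both replicate screens, with viability over 70% of control, limit read from the data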;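 for Her2 level: lower value means less Her2 protein in the cells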;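 for viability: percent of carrier control wells set as 100% viability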). To be noted: SKBR3 Her2 protein level, 18-24 h, measured here: SKBR3 viability, ATP luminescence, at 10 µM.
Test [2] addresses Receptor tyrosine-protein kinase erbB-2 (Homo sapiens) (UniProt P04626). The description is as above. The settings on record: 18-24 h, at 10 µM, stronger effect = lower value.
Test [3] can be described thus: reduced viability of SK-BR-3 breast cancer cells – cell-based, 24 h, human, pilot screen (AID 572;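 active = viability at or below 10% of carrier control in both of two separate runs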;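 note: compound exposure lasted between 18 and 24 h rather than exactly 24 h; 100% = carrier-treated control wells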). To be noted: SK-BR-3 viability, CellTiter-Glo luminescence, at 10 µM, stronger effect = lower value. (Cellular ATP, detected with luciferase, serves as a proxy for viable cell number.)
Test [4] in a line: HUVEC growth inhibition – cell-based, human, primary screen (AID 575;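 active = viability at or below 30% in both replicate assays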;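 note: 100% = median of untreated cell wells with 0.1% DMSO on each plate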). The settings on record: HUVEC proliferation, CellTiter-Glo luminescence, 72 h; at 10 µM; stronger effect = lower value.
Test [5] is described as follows: H69AR cell proliferation blockers – human, duplicate replicates, primary screen (AID 580;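 active = viability at or under a set limit in both replicates, limit being median viability minus 3 SD, cut at about 48% in these data, passing the limit was not always enough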;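 note: 100% = mean luminescence of untreated wells and 0% = no signal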). The settings on record: H69AR lung tumor cells viability, ATP luminescence, 72 h; at 10 µM; stronger effect = lower value.
The nature of test [6]: MRP1 drug-resistance reversers in H69AR cells – cell-based, doxorubicin co-treatment, pilot screen (AID 601;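 active = viability loss from added drug above about 55%, and viability with drug at most 40%, in both replicates, limit read from the data, passing the limit was not always enough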). To be noted: CellTiter-Glo, 72 h, at 10 µM; for differential viability (reversal): stronger effect = higher value.
The nature of test [7]: yeast transport mutant growth inhibition pilot in 384-well plates, post-Golgi transport modulator project (AID 636; in the data active = inhibition above about 31%). To be noted: absorbance 615 nm, about 18 h, stronger effect = higher value.
Test [8] can be described thus: growth suppression of yeast trafficking mutant, preliminary HTS, modulators of trafficking downstream of Golgi apparatus project, 1536-format plate, OD 615 nm (AID 637; in the data active = inhibition above about 30%). The settings on record: yeast transport mutant growth, absorbance 615 nm, 18 h; stronger effect = higher value.
Test [9] is described as follows: S. cerevisiae growth inhibition in permissive medium (OD615), pilot counter-assay for S. cerevisiae lifespan shortening project, permissive growth control (AID 705;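 active = growth inhibition above 25% in both replicates, a cutoff set 3 SD above the mean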). To be noted: OD615, 24 h, at 10 µM, stronger effect = higher value.
The nature of test [10]: S. cerevisiae growth inhibition in restrictive medium, OD615, pilot screen, restrictive growth control, yeast lifespan reduction project (AID 706;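 active = growth inhibition above a set limit, 3 SD over mean compound inhibition, in both replicates, cut at about 43% in these data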;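 note: modified DeaD lifespan yeast strain shifted to restrictive glucose medium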). To be noted: OD615, 48 h, at 10 µM, stronger effect = higher value.
Test [11] in a line: doxorubicin toxicity protection in MRP-1 cells – H69AR cells, CellTiter-Glo, duplicate, MRP-1 activator project, pilot screen (AID 807;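 active = viability increase at or above a cutoff of the median across tested compounds plus 3 SD, cut at about 8.5% in these data, passing the limit was not always enough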;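 note: compound pretreatment 18-22 h then 72 h combined with doxorubicin; 0% = doxorubicin alone and 100% = vehicle without doxorubicin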). The settings on record: H69AR viability with doxorubicin, CellTiter-Glo luminescence; at 10 µM; stronger effect = higher value.
The nature of test [12]: viability of HCT116 without oncogenic beta-catenin – human colon tumor cells, pilot screen (AID 823).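 Note: 0% = wells killed by 20 µM Hyamine and 100% = untreated DMSO cell wells.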 To be noted: HCT116 beta-catenin knockout viability, CellTiter-Glo, 60 h; at 10 µM; stronger effect = lower value.
Test [13] in a line: viability of PTEN-null HCT116 cells – cell-based, HCT116 clonal line, CellTiter-Glo, pilot screen (AID 824;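 active = viability at or below 27.92% in each of two runs, the all-compound median minus 4 SD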;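 note: 0% = 20 µM Hyamine control and 100% = vehicle cell control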). The settings on record: HCT116 PTEN-deleted viability, 60 h, at 10 µM, stronger effect = lower value.
Test [14] is described as follows: RAM pathway blockade in budding yeast – dse1pr::URA3 reporter, 5-FOA selection, pilot screen (AID 869;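 active = inhibition over a set limit, the all-compound mean plus 3 SD, in both replicate runs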;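 note: 0% = DMSO wells with no growth and 100% = 10 µM 1-NA-PP1 with full growth; RAM network block rescues cells from 5-FOA so hits raise OD615 growth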). The settings on record: S. cerevisiae dse1pr::URA3 5-FOA growth, OD615, 2 d; at 10 µM; stronger effect = higher value; strain carries analog-sensitive mutant Cbk1 kinase.
The nature of test [15]: RAM signaling pathway blockade in yeast – S. cerevisiae, Pdr1DBD-CYC8 efflux-inhibited sensitized strain, primary screen (AID 1298;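 active = RAM network inhibition above 8.4% in each of two replicates, 3 SD over the compound average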;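 note: 0% = DMSO untreated cells without growth and 100% = 10 µM 1-NA-PP1 full growth; higher means more yeast growth rescued from 5-FOA killing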). The settings on record: S. cerevisiae cbk1-as DSE1-URA3 strain, 5-FOA growth OD615, 2 d; at 50 µM; stronger effect = higher value.
Where [16] appears, read: H69AR cells + 2 uM doxorubicin, measured here: viability with 2 uM doxorubicin, stronger effect = lower value.
Where [17] appears, read: H69AR cells, compound alone cytotoxicity.

Receptor tyrosine-protein kinase erbB-2 (Homo sapiens), sequence (P04626 whole entry, looked up): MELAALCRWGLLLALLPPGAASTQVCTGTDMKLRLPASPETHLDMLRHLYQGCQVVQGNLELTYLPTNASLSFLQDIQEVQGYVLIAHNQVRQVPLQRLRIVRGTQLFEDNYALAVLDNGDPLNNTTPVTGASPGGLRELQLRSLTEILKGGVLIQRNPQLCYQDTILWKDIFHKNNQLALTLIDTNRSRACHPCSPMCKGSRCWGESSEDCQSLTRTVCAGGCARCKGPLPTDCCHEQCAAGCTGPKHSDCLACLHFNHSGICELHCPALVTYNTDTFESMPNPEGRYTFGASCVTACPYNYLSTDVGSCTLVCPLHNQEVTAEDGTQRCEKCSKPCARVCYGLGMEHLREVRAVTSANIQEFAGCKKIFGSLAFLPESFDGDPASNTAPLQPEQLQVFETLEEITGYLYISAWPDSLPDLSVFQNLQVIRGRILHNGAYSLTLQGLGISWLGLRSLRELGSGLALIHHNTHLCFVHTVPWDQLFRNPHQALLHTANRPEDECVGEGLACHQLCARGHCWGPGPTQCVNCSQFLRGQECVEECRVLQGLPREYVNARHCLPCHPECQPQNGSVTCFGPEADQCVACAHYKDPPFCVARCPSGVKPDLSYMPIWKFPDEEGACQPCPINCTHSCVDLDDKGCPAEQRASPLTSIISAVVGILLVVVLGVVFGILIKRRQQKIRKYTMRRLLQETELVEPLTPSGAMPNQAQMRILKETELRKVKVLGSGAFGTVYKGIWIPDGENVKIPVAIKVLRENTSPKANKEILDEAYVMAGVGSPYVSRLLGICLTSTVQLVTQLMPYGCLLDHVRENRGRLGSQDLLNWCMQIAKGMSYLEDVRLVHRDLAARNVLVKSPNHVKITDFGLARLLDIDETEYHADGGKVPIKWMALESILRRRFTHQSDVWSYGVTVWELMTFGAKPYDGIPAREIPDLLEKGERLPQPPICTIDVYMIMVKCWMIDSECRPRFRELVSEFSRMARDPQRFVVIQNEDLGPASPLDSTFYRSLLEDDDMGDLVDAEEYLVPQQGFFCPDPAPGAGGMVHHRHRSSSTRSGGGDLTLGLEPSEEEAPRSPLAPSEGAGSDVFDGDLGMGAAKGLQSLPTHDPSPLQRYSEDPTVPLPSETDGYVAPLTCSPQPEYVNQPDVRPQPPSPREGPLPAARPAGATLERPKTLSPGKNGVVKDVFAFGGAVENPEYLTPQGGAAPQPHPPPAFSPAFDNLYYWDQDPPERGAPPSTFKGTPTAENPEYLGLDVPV

Take `COc1ccc(Cl)cc1S(=O)(=O)N1CCN(c2ccc(F)cc2)CC1`: the viability (in general, a read-out of living cells in per cent, often relative to untreated cells) in [1] is 80%; in test [3] it was 80% (inactive); in test [4], 90.1% (inactive); in test [5], 75.8% (inactive); in test [6] (setting [16]), 87.4%; in [6] (setting [17]), 75.8%. The viability in test [12] was 82.4% (inactive); in [13], 89.7% (inactive). Further, the Her2 level in test [2] is 82% (inactive). The differential viability (reversal) in [6] (H69AR cells + 2 uM doxorubicin) is -11.6% (inactive). Moreover, the inhibition (commonly the drop in the measured response relative to a control, in per cent) in test [7] is 4.23% (inactive); in test [8], 12.7% (inactive); in test [14] it was -0.355% (inactive). Besides, the growth inhibition in test [9] is -13% (inactive); in test [10] it was -15.5% (inactive). In test [11], the viability increase was -2.08% (inactive). Also, the RAM network inhibition in [15] was 1.85% (inactive).
`CC(Oc1ccc2oc(-c3ccccc3)c(C(=O)O)c2c1)C(=O)O` (stereo not drawn): the viability is 95.5% in [1]; 95.5% (inactive) in test [3]; 103% (inactive) in [4]; 103% (inactive) in test [5]; 96.3% in test [6] (setting [16]); 103% in [6] (setting [17]). Further, the viability is 99.3% (inactive) in test [12] and 102% (inactive) in test [13]. In test [2], the Her2 level was 77.5% (inactive). In test [6] (H69AR cells + 2 uM doxorubicin), the differential viability (reversal) was 6.43% (inactive). Besides, the inhibition in test [7] is -4.86% (inactive); in test [8] it was -6% (inactive); in test [14] it was 1.73% (inactive). In addition, the growth inhibition was -7.27% (inactive) in test [9] and 2.06% (inactive) in test [10]. Also, the viability increase in [11] was -1.56% (inactive). For the same compound, the RAM network inhibition in test [15] was 4.67% (inactive).
Regarding `C=CCn1c(SC(C)C(=O)NC2(C#N)CCCCC2)nnc1-c1ccc(OC)cc1` (stereo not drawn), the viability is 90% in [1]; 90% (inactive) in test [3]; 109% (inactive) in test [4]; 92.2% (inactive) in [5]; 78.3% in test [6] (setting [16]); 92.2% in test [6] (setting [17]). Further, the figures for the viability in test [12] and in test [13] were 90% (inactive) and 87.7% (inactive), respectively. For the same compound, in [2], the Her2 level was 73.5% (inactive). In [6] (H69AR cells + 2 uM doxorubicin), the differential viability (reversal) was 13.9% (inactive). In addition, the values for the inhibition in test [7], in test [8] and in [14] were -7.07% (inactive), -5.25% (inactive) and 1.29% (inactive), respectively. Also, the growth inhibition was -4.51% (inactive) in test [9] and -9.22% (inactive) in [10]. Besides, the viability increase in test [11] is -2.25% (inactive). The RAM network inhibition in [15] is 0.47% (inactive).
Consider `COC(=O)c1oc2ccc(Br)cc2c1NC(C)=O`, for which the viability in test [1] was 94%; in test [3] it was 94% (inactive); in test [4], 96.1% (inactive); in test [5], 98.2% (inactive); in [6] (setting [16]), 94.7%; in test [6] (setting [17]), 98.2%. For the same compound, the viability in [12] was 102% (inactive); in [13], 98.4% (inactive). Further, the Her2 level in test [2] is 81% (inactive). The differential viability (reversal) in test [6] (H69AR cells + 2 uM doxorubicin) is 3.47% (inactive). Besides, the inhibition in [7] was -4% (inactive); in test [8], 1.33% (inactive); in test [14], 0.08% (inactive). Moreover, the growth inhibition was -7.17% (inactive) in test [9] and 0.76% (inactive) in test [10]. Further, in [11], the viability increase was 1.21% (inactive). Also, the RAM network inhibition in [15] was 2.66% (inactive).
On to `COC(=O)C1=C(N)OC2=C(C(=O)CCC2)C1c1cccs1` (stereo not drawn), for which the viability is 110% in test [1]; 110% (inactive) in test [3]; 93.7% (inactive) in [4]; 101% (inactive) in test [5]; 83.2% in test [6] (setting [16]); 101% in [6] (setting [17]). The viability is 94.9% (inactive) in test [12] and 92.9% (inactive) in test [13]. The Her2 level in [2] is 85% (inactive). Besides, the differential viability (reversal) in [6] (H69AR cells + 2 uM doxorubicin) is 17.8% (inactive). The inhibition in test [7] is -4.19% (inactive); in test [8], 4.1% (inactive); in test [14], 2.75% (inactive). In addition, the growth inhibition is -2.24% (inactive) in [9] and -6.3% (inactive) in test [10]. In addition, in test [11], the viability increase was -2.89% (inactive). The RAM network inhibition in test [15] is 4.64% (inactive).
Consider `CCC1CCCCN1C(=O)CSc1nnc(-c2ccc(OC)cc2)o1` (stereo not drawn), for which the viability was 98% in test [1]; 98% (inactive) in [3]; 99.8% (inactive) in [4]; 87.6% (inactive) in test [5]; 94.1% in test [6] (setting [16]); 87.6% in test [6] (setting [17]). In addition, the values for the viability in test [12] and in [13] were 95.5% (inactive) and 95.7% (inactive), respectively. In addition, in test [2], the Her2 level was 102% (inactive). Besides, in test [6] (H69AR cells + 2 uM doxorubicin), the differential viability (reversal) was -6.46% (inactive). Also, the results for the inhibition in test [7], in test [8] and in [14] were -3.6% (inactive), -9.34% (inactive) and 2.38% (inactive), respectively. The growth inhibition in test [9] is 7.74% (inactive); in test [10], 54.4% (active). In test [11], the viability increase was -1.66% (inactive). Also, the RAM network inhibition in test [15] was 1.19% (inactive).
As to `O=C(Nc1cccnc1)Nc1ccccn1`, the viability in [1] is 100%; in test [3] it was 100% (inactive); in test [4] it was 105% (inactive); in test [5], 96.9% (inactive); in [6] (setting [16]), 87%; in test [6] (setting [17]) it was 96.9%. The figures for the viability in test [12] and in test [13] were 99.8% (inactive) and 92.9% (inactive), respectively. The Her2 level in [2] was 100% (inactive). Further, the differential viability (reversal) in test [6] (H69AR cells + 2 uM doxorubicin) was 9.92% (inactive). Also, the results for the inhibition in [7], in [8] and in test [14] were -1.69% (inactive), -2.33% (inactive) and 0.185% (inactive), respectively. The growth inhibition in [9] was -2.38% (inactive); in test [10] it was -0.12% (inactive). In addition, the viability increase in test [11] is -0.73% (inactive). The RAM network inhibition in [15] is 0.51% (inactive).
`CC(=O)NC(C)c1nc2ccccc2n1C(C)C` (stereo not drawn): the viability was 90% in test [1]; 90% (inactive) in test [3]; 88.1% (inactive) in [4]; 93.9% (inactive) in test [5]; 81.5% in [6] (setting [16]); 93.9% in test [6] (setting [17]). In addition, the viability in test [12] is 84.8% (inactive); in [13], 90% (inactive). Moreover, in [2], the Her2 level was 106% (inactive). For the same compound, the differential viability (reversal) in [6] (H69AR cells + 2 uM doxorubicin) is 12.4% (inactive). Also, the inhibition in test [7] is -2.8% (inactive); in test [8], -2% (inactive); in test [14] it was 3.16% (inactive). Besides, the growth inhibition in test [9] is -5.54% (inactive); in [10] it was -15.8% (inactive). Besides, in test [11], the viability increase was -2.65% (inactive). In test [15], the RAM network inhibition was -0.31% (inactive).
As to `COc1ccc(S(=O)(=O)N(CC(=O)N2CCN(c3ccccc3OC)CC2)c2ccccc2)cc1`, the viability is 74% in test [1]; 74% (inactive) in test [3]; 51.8% (inactive) in test [4]; 86.8% (inactive) in test [5]; 95.4% in test [6] (setting [16]); 86.8% in test [6] (setting [17]). The viability in test [12] is 67.2% (inactive); in test [13], 72.3% (inactive). Moreover, in test [2], the Her2 level is 108% (inactive). Besides, the differential viability (reversal) in [6] (H69AR cells + 2 uM doxorubicin) is -8.61% (inactive). Moreover, the inhibition was -6.35% (inactive) in test [7], -2.3% (inactive) in test [8] and 0.87% (inactive) in test [14]. For the same compound, the growth inhibition in test [9] and in test [10] was -11.3% (inactive) each time. Further, the viability increase in test [11] was 5.84% (inactive). The RAM network inhibition in [15] is 2.02% (inactive).
